About 3,800 (1%) of roughly 370,000 compounds were called active. Cut-off read from the data, not from the text of the source: active = activation above about 7.8%; inactive = the rest. This excerpt belongs to a sample that is enriched for actives.
Assay: SMARCA2 (BRM) function activators, primary screen, cell-based, luminescence, high throughput (AID 652017);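 note: 0% = vehicle wells and 100% = reference activator wells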
Conditions: MG213 cells, MMTV-luciferase reporter, dexamethasone, overnight; at 9.1 µM; stronger effect = higher value

activation, inactive:
CN(C)CCNC(=O)C(C(=O)c1ccccc1)n1ccccc1=O (stereo not given) 2.29%
CC(=O)OCCN1CCCC12CCC(c1ccccc1)CC2 (stereo not given) -0.56%
CC1C(=O)Nc2ccccc2N1C(=O)c1c(F)cccc1F (stereo not given) 0.63%
CC1CC(C)CN(CCC(=O)Nc2ccc3c(c2)CCC3)C1 (stereo not given) -0.27%
CCC(NC(=O)C1C2C=CC3(CN(Cc4ccccc4)C(=O)C13)O2)c1ccccc1 (stereo not given) -1.92%
CCN(CC)CCCNC(=O)Cn1cnc2sc(C)c(S(=O)(=O)N3CCN(c4ncccn4)CC3)c2c1=O -0.93%
COc1ccc(-n2c(SCC(=O)Nc3ccccc3-c3ccccc3)nnc2-c2cccnc2)cc1 -4.88%
C=CCN1C(=O)[C@@H](CC(=O)NCCCCc2ccccc2)[C@]2(C(=O)OCC)CCCCC/C=C/12 -5.79%
CCOC(=O)C1=C(C)NC2=C(C(=O)CC(C)(C)C2)C1c1ccc2c(c1)OCO2 (stereo not given) -5.79%
Cc1c(C=O)n(C)n(-c2ccccc2)c1=O 1.03%
COc1ccccc1Cc1c(-c2ccc(Cl)cc2)nc2ccc(Cl)cn12 4.42%
CCN(CC)C(=O)CC[C@@H]1CC[C@]2(CCCN(S(=O)(=O)C3CCCCC3)C2)O1 -3.43%
Cc1ccc(-n2c(SCC(=O)Nc3cccc4ccccc34)nnc2-c2ccco2)cc1 -1.08%
COC(=O)c1ccc(/C=N/N2C(C)CCCC2C)cc1 (stereo not given) -1.42%
COC(=O)[C@]12C[C@H](CC(=O)NCCc3ccccc3OC)C(=O)N(Cc3ccco3)C1=C[C@H](C(C)C)O[C@@H]2C1CC1 -4.32%
CCCCCCNS(=O)(=O)c1ccccc1Br -0.14%
CCN1CCC(=NNC(=O)c2ccc(C)c([N+](=O)[O-])c2)CC1 -0.87%
CCCCn1c(SCC(=O)NCC2CCCO2)nc2ccc(N3CCOCC3)cc2c1=O (stereo not given) -3.78%
Cn1c(SCC(=O)c2ccccc2)ncc(C(=O)Nc2ccc(F)cc2)c1=O -2.22%
CC(=O)Oc1ccc(-c2cccc(C(=O)N3CCCCC3)c2)cc1 1.59%
CC(=O)C1(C(=O)Nc2nccs2)CC(c2ccccc2C(F)(F)F)=NO1 (stereo not given) -1.46%
COC(=O)[C@]12C[C@H](CC(=O)N3CCOCC3)C(=O)N(Cc3ccc(Cl)cc3Cl)C1=C[C@H](COCc1ccccc1)O[C@@H]2C -3.76%
Cc1ccc(C2=C/C(=C\c3cccnc3)C(=O)O2)cc1 5.23%
Cc1ccnc(-n2sc3ccccc3c2=O)n1 1.96%
CCOC(=O)c1cccc(NC(=O)CN(C)S(=O)(=O)c2ccc(-c3cocn3)s2)c1 -7.26%
Cc1cc(Cl)ccc1C(=O)C1CCCN(C(=O)c2ccc3c(c2)OCO3)C1 (stereo not given) 0.89%
O=C(NCCCN1CCCCCC1)c1ccc(N2CCCC2=O)cc1 1.14%
Cc1cccc(NC(=O)C[C@H]2CC[C@H]3[C@@H](COc4ccc(NC(=O)Nc5ccccc5)cc4C(=O)N3C)O2)c1 2.72%
O=C(CSc1nc2c(c(=O)[nH]1)CCCC2)N1CCCCC1 -4.24%
CCOC(=O)[C@]12CCCC=C1N(Cc1ccc(OC)cc1)C(=O)[C@@H]2CC(=O)NCc1cccs1 -2.09%
CC(=O)OC12CCCN(C1)/C(=C/c1ccncc1)C2 (stereo not given) -3.2%
CCCn1nc(C(=O)NNC(=O)CSCC(=O)Nc2cc(C)on2)c2ccccc2c1=O -2.41%
CCS(=O)(=O)Nc1cc(C(=O)OC)ccc1C(=O)OC -0.18%
Cc1nc2ccc(C(=O)N3CCN(C(=O)C(C)(C)C)CC3)cc2n1C1CCCC1 -3.37%
COc1ccc(N2CCN(C(=S)Nc3ccc(S(N)(=O)=O)cc3)CC2)cc1 -1.43%
CCc1nn(-c2cc(Oc3cccc4ccccc34)nc(-c3ccccc3)n2)c(N)c1C#N 0.3%
COc1ccc(Cn2cc(CN3[C@@H](CC(C)C)COc4cc(Br)ccc4S3(=O)=O)nn2)cc1 0.39%
COc1cccc(C(=O)NNS(=O)(=O)c2ccc(F)cc2)c1 -0.53%
Cc1ccc(C(=O)OC2=CC(=O)CC(C)(C)C2)cc1 2.66%
CC(C)N1CCCCC(NC(=O)c2ccc3ccccc3c2)C1=O (stereo not given) -1.33%
O=CNc1cc(-c2ccc(C(=O)N3CCOCC3)cc2)cn2c(-c3ccc(F)cc3)cnc12 -2.13%
Cn1c(SCC(=O)Nc2cccc(NC(=O)c3cccs3)c2)nnc1-c1ccncc1 2.18%
COc1ccc(Cn2cc(COC(=O)N(C)Cc3ccccc3)nn2)cc1 0.64%
Cc1cc(OC(=O)c2ccc(OC(C)C)cc2)c([N+](=O)[O-])c(=O)[nH]1 -2.6%
Cc1ccc(NC(=O)C(=O)NCc2ccc(/C=N/NC(=O)c3c(C)nc4cc(C)ccn34)o2)cc1 -0.59%
CC[C@@H](CCC(=O)N(c1ccccc1)c1ccccc1)C1CC1 -5.25%
CCc1c(C)nc2c(-c3ccccc3)c(C)nn2c1Nc1ccc(NC(C)=O)cc1 -0.14%

activation, active:
O=C(CCCc1ccccc1)NCc1ccccc1 8.27%
CC(=O)Nc1cc(-c2ccc(N3CCN(C)CC3)cc2)cn2c(-c3ccc(F)cc3)cnc12 12.3%
Cc1ccc(NC(=O)c2cnc(SCC(=O)NCC3CCCO3)n(C)c2=O)cc1 (stereo not given) 8.79%
COc1ccc(OCCCC(=O)NCCc2ccccc2)cc1 17.9%
O=C(c1cccs1)C1C(c2ccc(Br)cc2)NC(=S)NC1(O)C(F)(F)F (stereo not given) 9.18%
COc1ccc2ccccc2c1CNCc1ccccn1 8.32%
Cc1cc(C)nc(Nc2n[nH]c(-c3ccccc3N)n2)n1 8.89%
COc1ccc(S(=O)(=O)NC(C)C(=O)N2CCCCCC2)cc1 (stereo not given) 8.03%
Cc1c(NC(=O)CSc2cccc3cccnc23)c(=O)n(-c2ccccc2)n1C 8.2%
CN(C)c1nc(=Nc2cccc(Cl)c2)ss1 10.5%
Cc1ccc(-c2c(C)n([O-])c3c([n+]2=O)CCC3)cc1 14.5%
Cc1ccsc1C(=O)N/N=C/c1ccc([N+](=O)[O-])cc1 11.6%
Cc1nc(N=C(N)N)nc2c(C)cccc12 18.7%
